The values that follow come from PubChem BioAssay AID489008 (National Center for Advancing Translational Sciences (NCATS), 2010).

For the assay, the target named is Ferritin light chain (Equus caballus) (UniProt P02791). As to the kind of experiment: Confirmation Assay for Identification of Novel General Anesthetics. Further: nearly all actives have a fitted effect of over 40% in size. As to conditions: apoferritin 1-aminoanthracene fluorescence displacement. The method in brief: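 Horse apoferritin (10 uM) pre-loaded with 1-AMA (50% saturated, PBS) exposed to compounds 10 min at room temperature; loss of 1-AMA fluorescence (380/535 nm) scaled between free and bound ligand, curves fitted with Hill equation.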

Inconclusive results are not listed. Calls of active or inactive are those of the source. The call rests on the fitted dose curve; in most records, active means well fitted inhibition curve with a large enough effect; inconclusive means small, poorly fitted or top-dose-only effect; inactive means flat fitted curve, though single readings scatter.
Potency means the concentration at half of the fitted maximal effect.

Ferritin light chain (Equus caballus), sequence (P02791 2-175 limits assumed): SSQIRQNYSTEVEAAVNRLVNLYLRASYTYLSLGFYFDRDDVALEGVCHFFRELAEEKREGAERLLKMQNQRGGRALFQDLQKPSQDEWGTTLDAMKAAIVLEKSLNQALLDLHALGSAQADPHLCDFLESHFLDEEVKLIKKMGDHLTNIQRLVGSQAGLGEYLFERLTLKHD

In the case of `Cc1ccc(NC(=O)C2COc3ccccc3O2)cc1C` (centres undefined), the Potency is 17.8 µM (active). The result for `CC1CCCC(C)N1C(=O)COc1ccccc1F` (centres undefined) reads 17.8 µM (active). The result for `c1ccc(CCNc2nc3ccccc3s2)cc1` reads 10 µM (active). For the molecule `O=[N+]([O-])c1ccc(CNc2cccc(Cl)c2)s1`, the Potency is 15.8 µM (active). Turning to `O=S(=O)(NCCCc1ccccc1)c1ccc(F)c(F)c1`, the Potency was 17.8 µM (active). With `O=[N+]([O-])c1ccc(CNc2ccc(Cl)cc2)s1`, the Potency is 22.4 µM (active). Regarding `O=C(NC1CCCCC1)C(=S)NCc1ccccc1`, the Potency is 15.8 µM (active). The result for `Cc1cc(C)cc(OCc2nnc(SCC(=O)OC(C)C)o2)c1` reads 12.6 µM (active); that for `Cc1ccc(CNc2ncnc3c2cnn3-c2ccc(C)cc2C)cc1`, 15.8 µM (active); that for `Cc1cc(C)n(Cc2ccccc2Cl)n1`, 12.6 µM (active).

Regarding `CCC1CCCCN1S(=O)(=O)Cc1ccccc1Cl` (centres undefined), the Potency is 15.8 µM (active).

Take `COc1cc(CNCCO)ccc1OCCc1ccccc1`: the Potency was 15.8 µM (active). As for `O=C(CNC(=O)c1ccco1)OCC(=O)c1ccc2c(c1)CCCC2`, the Potency is 31.6 µM (active). The result for `Cc1ccc(NC(=O)N2CCCCCC2)cc1` reads 12.6 µM (active). The result for `COc1ccc(-c2ccc(=O)n(CC(=O)NCc3ccco3)n2)cc1` reads 14.1 µM (active); that for `O=C(CCc1ccccc1)NC(=S)Nc1ccccc1[N+](=O)[O-]`, 15.8 µM (active); that for `Cc1cccc(C(=O)N2CCCCCC2)c1`, 22.4 µM (active).

In the case of `Cc1ccc(NCc2ccccc2O)cc1`, the Potency is 14.1 µM (active). The result for `Cc1nnc(SCc2ccc(F)cc2Cl)s1` reads 22.4 µM (active).
